Assay outcomes: PubChem BioAssay, National Center for Advancing Translational Sciences (NCATS)
Rows were chosen to be rich in hits. Some 4% of all compounds tested hit in one or more screens of this group.
D1 ag: agonists of human D1 dopamine receptor; activation, % at 2 µM; AID 504660; P21728; HEK293 T-REx D1 cells, calcium flux, agonist mode; hit rate 1% among 360,000
Target sequence (P21728 whole entry, looked up): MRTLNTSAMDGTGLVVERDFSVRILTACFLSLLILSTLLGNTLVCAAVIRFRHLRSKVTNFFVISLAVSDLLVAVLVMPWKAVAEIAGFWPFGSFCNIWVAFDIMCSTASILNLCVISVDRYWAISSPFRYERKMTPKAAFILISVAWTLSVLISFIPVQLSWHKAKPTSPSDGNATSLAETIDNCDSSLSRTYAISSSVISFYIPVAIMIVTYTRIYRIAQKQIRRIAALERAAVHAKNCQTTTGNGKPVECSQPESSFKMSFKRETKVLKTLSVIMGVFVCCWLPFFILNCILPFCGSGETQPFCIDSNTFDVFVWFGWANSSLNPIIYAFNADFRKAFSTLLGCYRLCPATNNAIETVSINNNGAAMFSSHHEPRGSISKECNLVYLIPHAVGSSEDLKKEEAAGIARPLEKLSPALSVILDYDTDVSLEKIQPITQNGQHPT
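Inducible HEK293 T-REx D1 cells, force-coupled to calcium signalling, were plated at 4000 cells/well with tetracycline and held overnight at 30 C. After no-wash calcium dye loading, compound-evoked calcium rise over 180 s flagged agonists.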
D1 PAM: potentiators of human D1 dopamine receptor | P21728 | HEK293 TREx D1 cells, calcium flux, dopamine EC20 potentiation | potentiation, % at 10 µM | hit rate 0.036% among 360,000; in the data active = potentiation above about 30%
TRHR PAM: allosterically enhances the human TRH receptor; enhancement, % at 2 µM; TRHR cells, fluo-8 calcium fluorescence, EC20 TRH enhancement; P34981; AID 493056; hit rate 0.66% among 360,000; in the data active = enhancement above about 30%
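Enhancer read-out: after compound pinning and an initial kinetic agonist-mode read, an EC20 of TRH (10 nM final) was injected and fluo-8 calcium signal (Ex 480/Em 530) followed at 1 s/cycle for 100 cycles in TRHR-expressing cells.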
TRHR agonist: TRH receptor (human) agonism. P34981. TRHR cells, calcium flux fluo-8, FDSS agonist mode. activation, % at 2 µM. hit rate 0.18% among 360,000. AID 493084
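Fluo-8-loaded TRHR cells; 10 s baseline, compound added, kinetic Ca2+ fluorescence read 1/s, agonist mode.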
Glioma ERSR ind: inducers of ER stress response in human glioma cells; AID 602332; Potency, µM, actives largely listed as activators; U87-MG GRP78 promoter luciferase reporter, 16 h; hit rate 0.02% among 420,000; active = well fitted activation curve with a large enough effect; inconclusive = small, poorly fitted or top-dose-only effect; inactive = no such curve, though single readings can be large or run the other way; note: series mostly up to about 76 µM; nearly all actives have a fitted effect of over 35% in size
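Stably transfected U87-MG human glioma cells carrying a GRP78-based luminescent sensor were seeded at 1000 cells/well, pin-dosed with compounds and incubated 16 h. Luciferase reagent was then added, and end-point luminescence was read after 10 min at room temperature.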
D1 antag: antagonists of human D1 dopamine receptor | P21728 | HEK293 TREx D1 cells, calcium flux, dopamine EC80; stronger effect = lower value | activity change, negative = inhibition, % at 10 µM | hit rate 3.2% among 360,000 | AID 504652; in the data active = activity change below about -30%
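Tetracycline-induced HEK293 Trex D1 cells, force-coupled to calcium, dye-loaded; compounds added and read 180 s, then EC80 dopamine added and calcium flux tracked kinetically another 180 s.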
Of the large screens only hits and unclear results are named; the others gave an inactive call; ! = a repeat was not active. Cut-off read from the data, not from the text of the source, unless noted: active = activation above about 30%; inactive = the rest.

CCC(=O)c1ccc(OCC(=O)OCC(=O)N2CCCc3ccccc32)cc1	none
Nc1nonc1-n1nnc(C(=O)N/N=C/c2ccoc2)c1CSc1ccccc1	none
O=C1COc2ccc(C(=O)COC(=O)Cc3c(F)cccc3Cl)cc2N1	D1 antag -30.8
COc1ccc(NC(=O)CN(c2ccc(C)cc2)S(=O)(=O)c2cccc3nonc23)cc1OC	Glioma ERSR ind inconclusive
CN(C)C(=O)CCc1ccc2c3c([nH]c2c1)[C@]1(CCC2CCCC2)[C@@H](C(=O)N2CCOCC2)C[C@H](CC(=O)NC(C)(C)C)C(=O)N1CC3	none (no result: D1 ag, D1 PAM, TRHR PAM, TRHR agonist, D1 antag)
O=C(COc1ccc(Oc2ccccc2)cc1)NC1CCS(=O)(=O)C1 (configuration not stated)	none (no result: D1 ag, D1 PAM, TRHR PAM, TRHR agonist, D1 antag)
CCCCNC(=S)Nc1ccc(SC(F)F)cc1	D1 antag -41.9
O=C(COC(=O)C1CC1)Nc1ccc(Oc2ccccc2)cc1	D1 antag -35
CN1CCN(/C(=N\O)c2nonc2N)CC1	D1 antag -42
COC(=O)c1nnn(-c2nonc2N)c1CSc1nc2ccccc2s1	none
Cc1cc(=O)oc2cc(OCc3ccc(C(=O)N4CCN(c5ccccc5)CC4)cc3)ccc12	D1 antag -37
CCOC(=O)c1c(C)[nH]c(C)c1S(=O)(=O)NC(C)Cc1ccco1 (configuration not stated)	none
CC[N+]1=C(C)C(C)(C)c2cc(C)ccc21	D1 antag -34
COCCNC(=O)c1cccc(OC2CCN(Cc3ccccc3OC(F)F)CC2)c1	none
Fc1ccc(C2=NNC(=NCc3ccccc3)SC2)cc1F	D1 antag -40
c1ccc(-c2cnnc(SCc3cn4cccnc4n3)n2)cc1	none
CCc1ccc(NCc2cc3cc4c(cc3n(CC(=O)Nc3cccc(OC)c3)c2=O)OCO4)cc1	D1 ag 56
O=C(O)CC(c1ccccc1)c1ccccc1	none
Cc1cccc(C(=O)NCC(=O)N(C)Cc2nc3ccccc3c(=O)[nH]2)c1	none (no result: D1 ag, D1 PAM, TRHR PAM, TRHR agonist, D1 antag)
CCOC(=O)C(NC(=O)CCl)(Nc1sc(C)c(CC)c1C#N)C(F)(F)F (configuration not stated)	none
COc1ccc(/C=N/NC(=O)c2ccccc2O)cc1Cn1cc([N+](=O)[O-])cn1	none
COc1ccc(C(=O)COc2ncnc3cc(Cl)ccc23)cc1	TRHR PAM 36
Fc1ccc(CSc2ncnc3scc(-c4ccccc4)c23)cc1	D1 ag 35
COC(=O)c1cc2c(=O)c3ccccc3oc2nc1/C=C/N(C)C	D1 ag 76, TRHR agonist 35
Cc1cc(C(=O)NCc2cccnc2)n(-c2ccccc2)n1	none
COc1cccc(-c2nc(CSCC(=O)NCCc3ccc(Cl)cc3)c(C)o2)c1	D1 ag 48.0, D1 antag -35.9
Cc1ccc(S(=O)(=O)NCc2nc3nc(C)cc(C)n3n2)c(C)c1	D1 antag -65!
Cc1cc(Cl)ccc1NC(=O)c1cccc(NC(=O)N2CCSc3ncccc32)c1	D1 antag -49
Cc1cc(C(=O)Nc2cccc(F)c2)c2c(C)nn(-c3cccc(Cl)c3C)c2n1	D1 antag -39
CCC1S/C(=N\S(=O)(=O)c2cccs2)N(C2CCCCC2)C1=O (configuration not stated)	none
CCOC(=O)CC1C(=O)NCCN1Cc1cccc(OC)c1 (configuration not stated)	TRHR PAM 36
CCCCN(C)CCCNC(=O)c1cc(=O)[nH]c2ccc(S(=O)(=O)N3CCCCC3)cc12	TRHR PAM 53
COc1ccc2oc(=O)c(C(=O)NCc3ccc(C)cc3)cc2c1	D1 antag -37
CCC(=O)NC(Nc1cc(C)cc(C)n1)(C(F)(F)F)C(F)(F)F	none
CC(C)(C)C1CCC(=NNc2ccc(S(N)(=O)=O)cc2[N+](=O)[O-])CC1 (configuration not stated)	none
